Screening data deposited in PubChem BioAssay by National Center for Advancing Translational Sciences (NCATS).
Sampled rows, rich in hits. Any-hit rate of the full collection: about 8.1%.
Epigenetic derep = Quantitative High-Throughput Screen for Regulators of Epigenetic Control. murine LDR cells, GFP reporter derepression, 30 h. Potency, µM (series often up to 53.9 µM), for inactives: top-dose GFP activation, usual class: activators. actives 0.2% (n = 280,000); further: % of control where 0% means no effect; nearly all actives have a fitted effect of over 60% in size
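Reporter derepression read as number of fluorescent GFP-positive objects, 20-120 um in size, counted by laser-scanning cytometer. Mouse LDR line with an epigenetically silenced CMV-GFP locus; compound incubation 30 h, 37 C.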
ClpP mod = qHTS Assay for Activators of ClpP | actives 1.9% (n = 340,000) | ATP-dependent Clp protease proteolytic subunit (Bacillus subtilis (strain 168)), P80244 | purified B. subtilis ClpP, FRET peptide cleavage, 20 min | AID 651965, 2013 | Potency, µM (doses to about 57.5 µM), inactives show at the top dose activity change, negative = active; active means well fitted falling curve with a large enough effect; inconclusive means small, poorly fitted or top-dose-only effect; inactive means no such curve, though single readings can be large or run the other way; further: the source files actives as falling curves though it sought activators and does not explain the sign; nearly all actives have a fitted effect of over 65% in size
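Purified B. subtilis ClpP, 10 microg/mL final in Tris/HCl pH8 with KCl, BSA, glycerol and Tween-20, cleaved an Abz/nitrotyrosine-quenched decapeptide. Fluorescence (ex 320, em 430) was read at 0 and 20 min at room temperature. Delta was normalized to 5.8 microM ADEP and DMSO/no-enzyme controls.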
RORgamma inh = qHTS for inhibitors of ROR gamma transcriptional activity. actives 5.4% (n = 310,000). Drosophila S2 Gal4-RORgamma UAS-luciferase reporter, 20 h. Potency, µM (doses to about 53.6 µM), for the others: at the highest dose activity change, negative = inhibition, actives largely listed as inhibitors; further: on the % scale 0 is the no-effect control and ±100 the full control effect; nearly all actives have a fitted effect of over 60% in size
Target sequence (P51450 whole entry, looked up, the tested form may be a part): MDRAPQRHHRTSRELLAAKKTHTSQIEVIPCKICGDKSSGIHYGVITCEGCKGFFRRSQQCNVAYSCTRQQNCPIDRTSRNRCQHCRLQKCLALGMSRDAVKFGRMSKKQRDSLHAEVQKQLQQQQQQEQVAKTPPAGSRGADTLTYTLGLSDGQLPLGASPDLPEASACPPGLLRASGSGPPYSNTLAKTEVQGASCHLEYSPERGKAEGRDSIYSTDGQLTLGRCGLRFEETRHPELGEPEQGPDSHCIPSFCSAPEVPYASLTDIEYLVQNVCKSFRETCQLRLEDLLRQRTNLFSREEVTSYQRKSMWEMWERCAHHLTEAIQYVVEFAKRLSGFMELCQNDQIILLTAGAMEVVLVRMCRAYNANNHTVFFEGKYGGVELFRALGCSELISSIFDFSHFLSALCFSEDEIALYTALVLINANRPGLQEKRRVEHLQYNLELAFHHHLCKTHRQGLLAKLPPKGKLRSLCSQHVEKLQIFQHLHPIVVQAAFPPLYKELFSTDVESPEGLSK
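Drosophila S2 cells stably expressing Gal4-DBD/mouse RORγ fusion under metallothionein promoter plus UAS-luciferase; compound 1 h, then 700 uM CuSO4 induction for 20 h at ambient temperature; inhibition read as reduced luminescence.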
Sfp PPTase inh = qHTS Assay for Inhibitors of Bacillus subtilis Sfp phosphopantetheinyl transferase (PPTase) | 4'-phosphopantetheinyl transferase ffp (Bacillus subtilis), Q9F4F7 | actives 3.5% (n = 310,000) | Biochemical Sfp PPTase activity, qHTS | Potency, µM, for the others: largest response in the series, negative = inhibition, most hits filed as inhibitors;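 further: the enzyme is Sfp with the accession as filed and its product quenches rhodamine fluorescence; 0% = enzyme reaction without inhibitor and -100% = no enzyme wells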
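Sfp 15 nM + cpd, 15 min RT; start w/ rhodamine-CoA 5 uM, BHQ-2-YbbR 12.5 uM (final); 50 mM Hepes pH 7.6, 10 mM MgCl2, 0.01% NP-40, 0.01% BSA; read 525/598 nm at 0 and 30 min.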
VP16 counter = VP16 counterscreen qHTS for inhibitors of ROR gamma transcriptional activity; Drosophila S2 Gal4-VP16 UAS-luciferase, luminescence, 20 h; Potency, µM (series often up to 53.6 µM), without a hit: top-dose activity, negative = inhibition, actives largely listed as inhibitors; actives 3.5% (n = 310,000);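 further: Gal4-VP16 expression switched on by copper sulfate through the metallothionein promoter; on the % scale 0 is the no-effect control and ±100 the full control effect; nearly all actives have a fitted effect of over 50% in size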
PINK1 modulator = A Quantitative High throughput Screen to Identify Chemical Modulators of PINK1 Expression | PINK1 immunofluorescence, high-content cytometry, 24 h | Potency, µM (doses to about 76.6 µM), inactives show at the top dose activation (PINK1 increase), actives largely listed as activators | actives 0.2% (n = 410,000) | AID 624263, 2012; active means well fitted activation curve with a large enough effect; inconclusive means small, poorly fitted or top-dose-only effect; cell line not stated here; further: % of control where 0% means no effect; nearly all actives have a fitted effect of over 65% in size
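A stable cell line was treated with compounds at 5 concentrations for 24 hours, with CCCP as control. PINK1 levels and mitochondrial localization were measured by immunofluorescence with mitochondrial, cell and nuclear markers after fixation, read by laser-scanning cytometry.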
An asterisk follows results filed as active; ! = not confirmed by another sample; [ ] = another dose, or the depositor's remark. Unless noted, the call rests on the fitted dose curve; in most records, active means well fitted curve in the direction sought with a large enough effect; inconclusive means small, poorly fitted or top-dose-only effect, or another doubt; inactive means no such curve, though single readings can be large; an effect the other way counts as inactive or inconclusive. Potency means the concentration at half of the fitted maximal effect.

For CCc1nnc(SCC(=O)Nc2ccc(F)cc2F)c2cc3sc(C)cc3n12 the results were Epigenetic derep -2%, ClpP mod 1% and PINK1 modulator -1%.
For Fc1cccc(Oc2nc3ccccc3n3cccc23)c1 the results were Epigenetic derep -5%, ClpP mod 22µM*, RORgamma inh inconclusive, Sfp PPTase inh 4%, VP16 counter -7%[0.365 µM] and PINK1 modulator 10%.
For Cc1cccc(Cn2c(SCc3ccc(C(=O)N4CCCCCC4)cc3)nc3ccncc32)c1 the results were Epigenetic derep inconclusive, ClpP mod 1% and PINK1 modulator 2%.
Cc1ccc(NC(=S)NCc2ccc3[nH]c4c(c3c2)CCCC4)cc1 was read as Epigenetic derep 3%, ClpP mod -7%, RORgamma inh 7.9µM*, Sfp PPTase inh 9%, VP16 counter 2.8µM* and PINK1 modulator 9%.
Screening Cn1cccc1C1C(C#N)=C(N)OC2=C1C(=O)CCC2 (stereo not drawn) returned Epigenetic derep -1%, RORgamma inh -6%, Sfp PPTase inh 40µM*, VP16 counter 4% and PINK1 modulator 1%.
Screening CCCCN1C(=O)CN(C2CCCCCC2)C(=O)C1c1ccc(OC(C)C)c(OC)c1 (stereo not drawn) returned Epigenetic derep 3%, ClpP mod 0% and PINK1 modulator 2%.
Screening O=C1C=C(O)c2ccccc2C1=O returned Epigenetic derep 0%, RORgamma inh -7%, Sfp PPTase inh 79µM*!, VP16 counter 0% and PINK1 modulator -2%.
`Cc1ccc2oc(=O)c3cc(C(=O)Nc4cccc(C#N)c4)sc3c2c1` gave Epigenetic derep -1%, ClpP mod 4% and PINK1 modulator 1%.
For COc1cccc(OC)c1C1=Nn2c(nnc2-c2ccccc2C)SC1 the results were RORgamma inh -12%, Sfp PPTase inh -7% and VP16 counter -12%.
For O=C(NNc1ccccc1F)c1cccs1 the results were ClpP mod 0% and PINK1 modulator 0%.
`CCOC(=O)/C(=C\c1cccnc1)C(=O)c1cc(C(C)=O)c(Nc2ccccc2)s1` gave Epigenetic derep inconclusive, ClpP mod -2%, RORgamma inh 3.5µM*, Sfp PPTase inh 40µM*, VP16 counter 4.5µM* and PINK1 modulator -3%.
For COc1cc(OC)c(NC(=S)NCc2ccccc2)cc1Cl the results were Epigenetic derep 0%, RORgamma inh 11µM*, Sfp PPTase inh -1%, VP16 counter inconclusive and PINK1 modulator 2%.
`O=C(O)c1ccccc1/C=N/n1c(C2CCCCC2)n[nH]c1=S` gave ClpP mod 0%, RORgamma inh -17%, Sfp PPTase inh -12%, VP16 counter -5% and PINK1 modulator 0%.
C/C(=N\OCc1nc2ccccc2c(=O)n1/N=C/c1cc([N+](=O)[O-])ccc1O)c1ccccc1 was read as Epigenetic derep -2%, ClpP mod -1%, RORgamma inh 10µM*, Sfp PPTase inh 2%, VP16 counter inconclusive and PINK1 modulator inconclusive.
For COC(=O)c1ccccc1NC(=O)NCC1CCCO1 (stereo not drawn) the results were Epigenetic derep 0%, ClpP mod 25µM*, RORgamma inh 3%, Sfp PPTase inh -3%, VP16 counter -1% and PINK1 modulator -2%.
For NC(=O)/C=C/C(=O)Nc1ccc(Cl)cc1 the results were Epigenetic derep inconclusive, RORgamma inh 3.2µM*, Sfp PPTase inh -10%, VP16 counter inconclusive and PINK1 modulator 0%.
